The nature of the assay: NCI Yeast Anticancer Drug Screen. Data for the rad18 strain (AID 177). Conditions: S. cerevisiae rad18 mutant growth inhibition, stronger effect = higher value. As to the method: Growth inhibition of yeast strains with defined genetic alterations is measured as a screen for potential anti-cancer activity. Selected strains with alterations in DNA damage repair or cell cycle control were exposed to compounds and growth inhibition was measured relative to vehicle treated controls. The strain used in this assay is rad18

The panel holds about 79,000 compounds, 15% with a hit somewhere; the sample as a whole holds those more often. Values without a mark were called inactive. Calls of active or inactive are those of the source. No stated cut-off is given here; in the data, active means growth inhibition above about 70%; inactive means the rest.

As to `Cc1ccc(S(=O)(=O)Oc2cc(Cl)c(Cl)cc2Cl)cc1`, the growth inhibition is -5% (at 1.2 µM); -2% (at 3.7 µM); 1% (at 11.0 µM); -3% (at 33.0 µM); 11% (at 100.0 µM).
`COCCOC(=O)CCn1cc(F)c(=O)[nH]c1=O`: the growth inhibition by setting is: (at 1.2 µM) 1%; (at 3.7 µM) 6%; (at 11.0 µM) 15%; (at 33.0 µM) 32%; (at 100.0 µM) 56%.
Regarding `CNC(=O)OCc1c(COC(=O)NC)c(-c2ccc(Cl)c(Cl)c2)n2c1CCC2`, the growth inhibition runs as follows: (at 1.2 µM) -39%; (at 3.7 µM) -46%; (at 11.0 µM) -32%; (at 33.0 µM) 94% (active); (at 100.0 µM) 97% (active).
As to `c1ccc2c(c1)sc1cc3ccncc3cc12`, the growth inhibition was -3% (at 1.2 µM); -1% (at 3.7 µM); 5% (at 11.0 µM); 22% (at 33.0 µM); 97% (active) (at 100.0 µM).
The like results for `CCCCCCCCC/C=C/C=C/C(=O)NCC(=O)NC1C(O)C(O)C(Nc2ncnc3nc[nH]c23)OC1C(O)CO` (stereo not given) were, in that order, -7%, 7%, 21%, 53% and 48%.
Regarding `c1ccc2c(c1)C(=NCCCN1CCCCCC1)c1cccn1-2`, the growth inhibition by setting is: (at 1.2 µM) -1%; (at 3.7 µM) 1%; (at 11.0 µM) 4%; (at 33.0 µM) 1%; (at 100.0 µM) 98% (active).
As to `CNC1C(OC2C(OC3C(O)C(O)C(N=C(N)N)C(O)C3N=C(N)N)OC(C)C2(O)CO)OC(CO)C(O)C1O` (stereo not given), the growth inhibition is 1% (at 1.2 µM); 10% (at 3.7 µM); 5% (at 11.0 µM); 35% (at 33.0 µM); -12% (at 100.0 µM).
On the same counts, the results for `COC(=O)C1=C(C)NC(C)=C(C(=O)OC)C1c1cccc(/[N+]([O-])=C/c2ccccc2)c1` are 2%, 7%, 17%, 48% and 93% (active).

Source of the values: PubChem BioAssay (NCI).
